# Test results: PubChem BioAssay (NCATS)
# Records with an inconclusive call do not appear. Values without a mark were called inactive. Calls of active or inactive are those of the source. The call rests on the fitted dose curve; in most records, active means well fitted cell-killing curve with a large enough effect; inconclusive means small, poorly fitted or top-dose-only effect, or effect the other way; inactive means no such curve, though single readings can be large or run the other way.
# Assay: qHTS of pediatric cancer cell lines to identify multiple opportunities for drug repurposing: Confirmatory screen for Rh30 cells (AID 1347126); further: nearly all actives have a fitted effect of over 55% in size
# Settings: Rh30 rhabdomyosarcoma cell viability; series mostly up to 45.9 µM; activity change, negative = cytotoxic: at the top concentration
# Summary of the method: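 Cells (500-1,000/well) in growth media were settled 5 h at 37 degrees C, then given compounds for 48 h. Viability was read as CellTiter-Glo luminescence. Primary runs used MIPE at 11 points (0.78 nM-46 µM) and NPC at 8 points (0.59 nM-46 µM); follow-ups used 11 points.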
# On the % scale 0 is the no-effect control and ±100 the full control effect; potency means the concentration at half of the fitted maximal effect.
SMILES,"activity change, negative = cytotoxic [%]",Potency
CCN(CCO)CCCC(C)Nc1ccnc2cc(Cl)ccc12 (configuration not stated),1.96,
O=C(CCc1ccc(O)cc1)c1c(O)cc(O)cc1O,4.2,
Nc1nc(OCc2ccccc2)c2[nH]cnc2n1,-7.09,
CCOc1cc(CC(=O)N[C@@H](CC(C)C)c2ccccc2N2CCCCC2)ccc1C(=O)O,-25.8,
CC(C)C[C@H](NC(=O)[C@H](Cc1ccccc1)NC(=O)c1cnccn1)B(O)O,,0.233 µM (active)
Nc1nc(Cl)nc2c1ncn2[C@H]1C[C@H](O)[C@@H](CO)O1,-28.9,
CC(S)C(=O)NCC(=O)O (configuration not stated),,10.4 µM (active)
